Consider 7 compounds from PubChem BioAssay (Tox21).

Values without a mark were called inactive. Results filed as inconclusive are left out. Calls of active or inactive are those of the source. Unless noted, the call rests on the fitted dose curve; in most records, active means well fitted curve in the direction sought with a large enough effect in the repeat runs; inconclusive means weak or mixed curves; inactive means no such curve, though single readings can be large; an effect the other way counts as inactive or inconclusive.

Experiment [1] concerns the target Thyrotropin receptor (Homo sapiens) (UniProt P16473). As to the kind of experiment: qHTS assay to identify small molecule agonists of the thyroid stimulating hormone receptor (TSHR) signaling pathway (AID 1224843; calls by dose curve; further: nearly all actives have a fitted effect of over 45% in size). In a few lines:
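Steps: seed 800 TSHR-HEK293 cells per well; add test compound and hold 30 min at ambient temperature; dispense cAMP-d2 then anti-cAMP cryptate; incubate 1 h at ambient; measure fluorescence intensity.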
In general terms: Quantitative high-throughput screening tests each substance at several concentrations.

The nature of experiment [2]: qHTS assay to identify small molecule agonists of the hypoxia (HIF-1) signaling pathway - cell viability counter screen (AID 1224844; calls by dose curve; further: nearly all actives have a fitted effect of over 50% in size). In a few lines:
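Luminescent ATP content (CellTiter-Glo, 30 min, room temperature) served as the viability measure in HRE-bla ME-180 cells exposed to compounds for 17 hrs in low-serum medium (0.5% dialyzed FBS).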

Experiment [3] can be described thus: qHTS assay to identify small molecule agonists of H2AX (AID 1224845; active means well fitted activation curve with a large enough effect in the signal ratio in the repeat runs, not every such curve was filed as active; the % refers to the signal ratio). Put shortly:
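Wild-type CHO-K1 cells, plated overnight, exposed 3hr at 37C to 15 concentrations (0.76% DMSO final). Lysed, then HTRF anti-pH2AX (S139) cryptate and anti-H2AX-d2 antibodies, 24 hr room temperature; 665/620 nm emission read.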

Experiment [4] can be described thus: qHTS assay to identify small molecule agonists of the hypoxia (HIF-1) signaling pathway (AID 1224846; active means well fitted activation curve with a large enough effect in the signal ratio in the repeat runs, not every such curve was filed as active; the % refers to the signal ratio). In a few lines:
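Measured by blue/green FRET after loading CCF4-AM: beta-lactamase expressed from a hypoxia response element in ME-180 cells. Test agents were delivered in DMSO and left 17 hrs; cells had been plated 5 hrs earlier in low-serum (0.5% dialyzed FBS) medium.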

The nature of experiment [5]: qHTS assay to identify small molecule agonists of H2AX - cell viability counter screen (AID 1224847; calls by dose curve; further: top concentration of the series differs between compounds; nearly all actives have a fitted effect of over 30% in size). Put shortly:
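For this counter screen, overnight-attached CHO-K1 cells received test compounds (15 concentrations, 0.76% DMSO final); 3 hr later at 37C, CellTiter-Glo reagent was added and luminescence recorded after 30 min at room temperature.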

Experiment [6] is described as follows: qHTS RealTime-Glo MT Cell Viability Assay in HepG2 cells - 24 hour (AID 1224867). Further: nearly all actives have a fitted effect of over 50% in size. In a few lines:
(§1)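 HepG2 suspension premixed with RealTime-Glo reagents is plated at 600 cells per well and left 5 h at 37 C/5% CO2. Compounds in DMSO then go in, and bioluminescence reflecting viable cell number is recorded over 40 h.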

The nature of experiment [7]: qHTS RealTime-Glo MT Cell Viability Assay in HEK293 cells - 32 hour (AID 1224868). Further: nearly all actives have a fitted effect of over 50% in size. Further: potency means the concentration at half of the fitted maximal effect. Put shortly: (§2)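 Reads taken at 0, 8, 16, 24, 32 and 40 h from the same wells. HEK293 cells (600/well) carried RealTime-Glo reagents from seeding, with compound added after a 5 h settle at 37 C.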
Experiment [8] can be described thus: A CellTox Green Cytotoxicity Assay to monitor cytotoxicity in HEK293 cells - 0 hour (AID 1224869). Further: nearly all actives have a fitted effect of over 50% in size. Put shortly: (§3)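 Each value comes from one timepoint of a single continuous run in which HEK293 cells with CellTox Green were exposed to compound for up to 40 h at 37 C, dye fluorescence rising with cell death.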
The nature of experiment [9]: qHTS RealTime-Glo MT Cell Viability Assay in HepG2 cells - 40 hour (AID 1224870). Further: nearly all actives have a fitted effect of over 50% in size. In a few lines: (§4)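 HepG2 cells (600/well) mixed with RealTime-Glo MT reagent, settled 5 h at 37 C/5% CO2 before compound addition. Nonlytic NanoLuc luminescence from viable-cell prosubstrate reduction read repeatedly during 40 h treatment at 37 C.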
The nature of experiment [10]: A CellTox Green Cytotoxicity Assay to monitor cytotoxicity in HEK293 cells - 40 hour (AID 1224871). Further: nearly all actives have a fitted effect of over 45% in size. Put shortly: as §3
A short description of experiment [11]: qHTS RealTime-Glo MT Cell Viability Assay in HEK293 cells - 16 hour (AID 1224872). Further: nearly all actives have a fitted effect of over 50% in size. Further: potency means the concentration at half of the fitted maximal effect. In a few lines:
as §2

The nature of experiment [12]: qHTS RealTime-Glo MT Cell Viability Assay in HepG2 cells - 8 hour (AID 1224873). Further: nearly all actives have a fitted effect of over 55% in size. In a few lines:
as §4

Experiment [13] in a line: qHTS RealTime-Glo MT Cell Viability Assay in HEK293 cells - 40 hour (AID 1224874). Further: nearly all actives have a fitted effect of over 50% in size. Further: potency means the concentration at half of the fitted maximal effect. The following applies: RealTime-Glo luminescence; max response: hits give low values. In a few lines:
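qHTS format; HEK293 cells with NanoLuc/prosubstrate reagent, 37 C/5% CO2 for 5 h pre-dosing; compounds 23 nL in DMSO; luminescence at each time point reflects viable cells.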

Experiment [14] in a line: A CellTox Green Cytotoxicity Assay to monitor cytotoxicity in HEK293 cells - 24 hour (AID 1224875). Further: nearly all actives have a fitted effect of over 45% in size. Put shortly:
as §3

Experiment [15] in a line: A CellTox Green Cytotoxicity Assay to monitor cytotoxicity in HepG2 cells - 16 hour (AID 1224876). Further: nearly all actives have a fitted effect of over 45% in size. Put shortly:
(§5)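 Continuous culture of HepG2 cells with a membrane-impermeant DNA dye; rising fluorescence marks dead cells. Compound exposure lasted up to 40 h at 37 C, with reads every 8 h from 0 h.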

The nature of experiment [16]: qHTS RealTime-Glo MT Cell Viability Assay in HepG2 cells - 32 hour (AID 1224877). Further: nearly all actives have a fitted effect of over 55% in size. In a few lines: as §1
Experiment [17] is described as follows: A CellTox Green Cytotoxicity Assay to monitor cytotoxicity in HepG2 cells - 24 hour (AID 1224878). Further: nearly all actives have a fitted effect of over 45% in size. Put shortly: as §5
Experiment [18] can be described thus: A CellTox Green Cytotoxicity Assay to monitor cytotoxicity in HepG2 cells - 40 hour (AID 1224879). Further: nearly all actives have a fitted effect of over 40% in size. In a few lines: as §5
Experiment [19] can be described thus: qHTS assay to identify small molecule antagonists of the estrogen related receptor (ERR) signaling pathway from Tox21 library (AID 1224848). Further: nearly all actives have a fitted effect of over 50% in size. Put shortly:
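Luminescent reporter read-out (ONE-Glo) from NTP's ERR cell line after 18 h treatment at 37 C with DMSO-dissolved Tox21 compounds; cells pre-plated 6 h beforehand at 2,000 per well.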

Experiment [20] can be described thus: qHTS assay to identify small molecule agonists of the estrogen related receptor (ERR) signaling pathway from Tox21 library (AID 1224849; calls by dose curve; further: nearly all actives have a fitted effect of over 15% in size). The following applies: ERR reporter cell line, ONE-Glo luciferase, 18 h; at 92.4 µM (top of the series) unless noted. Put shortly: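 We plated ERR reporter cells, waited 6 h, added compounds in DMSO by pin tool and incubated them 18 h at 37 C. ONE-Glo was then added and luminescence read after 30 min.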
On the % scale 0 is the no-effect control and ±100 the full control effect.

Chain of Thyrotropin receptor (Homo sapiens) (P16473 whole entry, looked up): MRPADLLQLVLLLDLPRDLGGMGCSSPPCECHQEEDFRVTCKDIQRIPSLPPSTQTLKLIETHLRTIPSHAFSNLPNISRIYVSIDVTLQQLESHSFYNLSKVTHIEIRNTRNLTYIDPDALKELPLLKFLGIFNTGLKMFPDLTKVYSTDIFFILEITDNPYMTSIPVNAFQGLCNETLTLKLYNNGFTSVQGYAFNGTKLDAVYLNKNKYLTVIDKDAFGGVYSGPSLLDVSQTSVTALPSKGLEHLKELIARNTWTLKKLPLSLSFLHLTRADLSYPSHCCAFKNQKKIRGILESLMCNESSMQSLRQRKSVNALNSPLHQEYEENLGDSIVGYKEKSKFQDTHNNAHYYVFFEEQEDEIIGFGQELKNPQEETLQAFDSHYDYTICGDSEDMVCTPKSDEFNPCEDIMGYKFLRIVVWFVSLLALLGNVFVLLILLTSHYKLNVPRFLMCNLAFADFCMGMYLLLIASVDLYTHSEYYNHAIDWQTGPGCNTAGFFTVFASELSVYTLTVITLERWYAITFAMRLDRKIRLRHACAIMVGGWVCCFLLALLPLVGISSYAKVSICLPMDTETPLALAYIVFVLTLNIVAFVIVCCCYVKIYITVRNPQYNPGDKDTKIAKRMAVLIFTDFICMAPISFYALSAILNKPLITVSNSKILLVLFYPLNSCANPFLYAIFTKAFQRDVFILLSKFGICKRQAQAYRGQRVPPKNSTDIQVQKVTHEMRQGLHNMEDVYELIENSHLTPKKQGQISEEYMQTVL

On to `O=C(NC1CCN(CCc2c[nH]c3ccccc23)CC1)c1ccccc1`, for which the Potency entry in experiment [1], in experiment [2], in [3], in experiment [5], in [8] and in experiment [9] was “inactive” each time. Further, the Potency result in experiment [10], in [14], in experiment [15], in [16], in experiment [17] and in experiment [18] was “inactive” each time. Moreover, the result in experiment [4], in [6] and in experiment [12] was inactive. Moreover, the Potency in [7] is 7.56 µM (active); in [11], 9.52 µM (active); in experiment [13], 9.52 µM (active).

As to `C=C[Si]1(C)O[Si](C)(C=C)O[Si](C)(C=C)O[Si](C)(C=C)O1` (centres undefined), the Potency result in experiment [1], in [2], in [3], in experiment [5], in [7] and in [8] was “inactive” each time. Also, the Potency result in [9], in [10], in [11], in experiment [14] and in experiment [16] was “inactive” throughout. In addition, the call in [4], in [6] and in experiment [12] was inactive. For the same compound, in experiment [13], the max response was -1.07%.

For `C=Cc1ccc(C=C)cc1`, the Potency result in [1], in experiment [2], in [3], in experiment [5], in experiment [19] and in [7] was “inactive” each time. For the same compound, the Potency entry in experiment [8], in experiment [9], in [10], in experiment [11], in [14] and in [15] was “inactive” each time. The Potency entry in experiment [16], in experiment [17] and in experiment [18] was “inactive” each time. Besides, the compound was classed as inactive in experiment [4] and in experiment [12]. The activity change, positive = activation in experiment [20] is 3.76%. Also, in experiment [13], the max response was 11.4%.

Regarding `CCCCCCCCCCCCSCCOCCO`, the Potency entry in [1], in experiment [2], in experiment [3], in [5], in experiment [19] and in [7] was “inactive” throughout. The Potency entry in experiment [8], in experiment [9], in experiment [11], in experiment [14], in experiment [15] and in [16] was “inactive” each time. Besides, the Potency result in experiment [17] and in experiment [18] was “inactive” in each case. The outcome in experiment [4] and in [12] was inactive. Besides, in experiment [20], the activity change, positive = activation was -7.91% [at 42.5 µM]. The max response in [13] is -17.3%.

For the compound `Sc1nc(S)nc(S)n1`, the Potency entry in [1], in experiment [2], in experiment [3], in experiment [5], in [7] and in [8] was “inactive” in each case. Also, the Potency entry in experiment [9], in experiment [10], in experiment [11], in experiment [14], in experiment [15] and in [16] was “inactive” each time. The Potency entry in [17] and in experiment [18] was “inactive” in each case. Further, the result in [4], in [6] and in experiment [12] was inactive. Also, in [20], the activity change, positive = activation was -29.2% [at 42.5 µM]. In addition, in [13], the max response was 5.08%.

Take `O=C(O)COCC(=O)O`: the Potency entry in experiment [1], in [2], in [3], in experiment [5], in [7] and in experiment [8] was “inactive” each time. The Potency entry in experiment [9], in experiment [11], in experiment [14], in experiment [15], in experiment [16] and in experiment [17] was “inactive” throughout. Further, the Potency entry in experiment [18] was “inactive”. In addition, the call in experiment [4], in experiment [6] and in experiment [12] was inactive. Also, the max response in experiment [13] is -0.496%.

For the compound `FC(F)(Cl)C(F)(Cl)Cl`, the Potency entry in [1], in experiment [2], in experiment [3], in [5], in experiment [7] and in [8] was “inactive” throughout. For the same compound, the Potency entry in [9], in experiment [10], in experiment [11], in [14], in [15] and in [16] was “inactive” each time. Further, the Potency result in experiment [17] and in experiment [18] was “inactive” throughout. Besides, the call in experiment [4], in experiment [6] and in [12] was inactive. The max response in experiment [13] is 10.2%.
